Screens (PubChem BioAssay)
Compounds with a hit are over-represented: about 4.7% of the library has one in this group of screens.
PfHsp90 set2 = growth inhibition of PfHsp90-expressing yeast, primary screen, antimalarial PfHsp90 inhibitor project, S. cerevisiae, BacTiter-Glo luminescence, single point, set 2; BacTiter-Glo ATP, 48 h; yeast lacking PDR1 and PDR3 efflux regulators; inhibition, % at 9.4 µM; hit rate 0.32% among 310,000;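 active = every replicate shows inhibition above about 80%, whatever the replicate mean, limit read from the data; inconclusive = mean inhibition reaches the set limit but some replicate falls short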;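 also: 0% = DMSO neutral controls and 100% = 20 µM radicicol positive controls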
tim10-1 inh = growth inhibitors of tim10-1 mutant yeast, primary screen, luminescence, uHTS; S. cerevisiae tim10-1 ts strain growth, BacTiter-Glo, 24 h; hit rate 2.2% among 330,000; inhibition, % at 20 µM;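 active = inhibition of at least 40%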;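 also: mutant grown at 25 °C; 0% = DMSO wells with yeast and 100% = wells holding no yeast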
SKKanGAS inh = S. pyogenes SKKanGAS growth inhibitors in kanamycin, primary screen, streptokinase expression inhibitor project, SKKanGAS strain, BacTiter-Glo luminescence. 6 h. inhibition, % at 7.5 µM. hit rate 1.3% among 300,000;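 active = mean replicate score, as percent of positive control median, at least 50; inconclusive = mean below 50 but one replicate at or above 50; inactive = mean and every replicate below 50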;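 also: strain carries kanamycin resistance gene driven by streptokinase promoter and grows in 40 µg/ml kanamycin; loss of luminescence reflects streptokinase promoter inhibition or plain growth inhibition; 0% = median of DMSO wells and 100% = positive control at its reference dose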
TIM10 inh = growth inhibitors of isogenic TIM10 control yeast, primary screen, counter-screen for tim10-1 yeast inhibitor project, luminescence, uHTS | S. cerevisiae TIM10 strain growth, BacTiter-Glo luminescence, 24 h | inhibition, % at 10 µM | hit rate 1.4% among 330,000;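 active = inhibition of 40% or more at the single tested concentration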;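 also: wild-type TIM10 isogenic control strain grown at permissive 25 °C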
tim23-1 inh = growth inhibitors of tim23-1 mutant yeast, primary screen, luminescence, uHTS; S. cerevisiae tim23-1 growth, BacTiter-Glo luminescence, 24 h; inhibition, % at 20 µM; hit rate 1.3% among 330,000; AID 463212, 2010;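 active = growth inhibition of the mutant yeast at or above 50%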;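 also: temperature-sensitive mutant grown at 25 °C; plate controls were DMSO-treated mutant yeast for no effect and medium wells lacking yeast for full effect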
Calb FLC = C. albicans growth inhibition with fluconazole, primary screen, CaCi-2 strain, Alamar Blue fluorescence. C. albicans CaCi-2 (fluconazole-resistant clinical isolate) + fluconazole, 48 h. growth inhibition, % (no concentration beside the values). hit rate 0.57% among 300,000;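 active = growth inhibition above about 58% in most replicates, limit read from the data, passing the limit was not always enough; inconclusive = exactly half the replicates above a set limit; inactive = most replicates below a set limit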;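 also: all wells also contain fluconazole at 8 µg/ml as a sub-toxic cotreatment; 0% = median of DMSO wells and 100% = median of geldanamycin control wells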
* hit, by the source's call.

Results for COc1ccc(NC(=O)c2cc(-c3ccc(C)c(C)c3O)n[nH]2)cc1Cl ?
PfHsp90 set2: 16.5; tim10-1 inh: -1.8; SKKanGAS inh: 57.3*; TIM10 inh: 19.4; tim23-1 inh: 24.9; Calb FLC: -0.2

What do the screens show for `Cc1[nH]c2ccccc2c1C(=O)COC(=O)c1ccc2c(=O)n3c(nc2c1)CCC3`?
PfHsp90 set2: -40.2; tim10-1 inh: 7.5; SKKanGAS inh: 93.0*; TIM10 inh: 18.7; tim23-1 inh: 14.0; Calb FLC: 26.0

How did O=C(Nc1cccc(NC(=O)c2ccccc2Cl)c1)c1ccc([N+](=O)[O-])o1 do in these assays?
PfHsp90 set2: -18.9; tim10-1 inh: 16.5; SKKanGAS inh: inconclusive; TIM10 inh: 39.6; tim23-1 inh: 41.5; Calb FLC: 79.5*

What do the screens show for `O=C(Nc1nnc(-c2ccccc2Cl)o1)c1nc2ccccc2s1`?
PfHsp90 set2: 18.9; tim10-1 inh: -3.0; SKKanGAS inh: 94.9*; TIM10 inh: -9.5; tim23-1 inh: 1.6; Calb FLC: 35.0

What do the screens show for `C/C(=N/NS(=O)(=O)c1ccc(Cl)cc1)c1cccc(NC(=O)c2ccc(Cl)cc2Cl)c1`?
PfHsp90 set2: -3.6; tim10-1 inh: 15.3; SKKanGAS inh: 64.2*; TIM10 inh: 13.2; tim23-1 inh: 12.7; Calb FLC: 26.8

What do the screens show for `CCCCC[n+]1ccn(C2=C([O-])c3ccccc3C(=O)/C2=N\S(=O)(=O)c2ccc(Br)cc2)c1`?
PfHsp90 set2: 1.0; tim10-1 inh: 21.4; SKKanGAS inh: 97.1*; TIM10 inh: 12.2; tim23-1 inh: 5.1; Calb FLC: 5.2

What do the screens show for `Cc1ccc(SCCNC(=S)Nc2ccc(C)c(C)c2)cc1`?
PfHsp90 set2: -34.3; tim10-1 inh: 37.5; SKKanGAS inh: 36.2; TIM10 inh: 33.9; tim23-1 inh: 39.1; Calb FLC: -21.6

Results for O=C(Nc1nccs1)c1cc(-c2ccccc2)nn1-c1ccccc1 ?
PfHsp90 set2: -8.2; tim10-1 inh: 4.9; SKKanGAS inh: 0.5; TIM10 inh: -4.2; tim23-1 inh: 14.2; Calb FLC: 4.3

What do the screens show for `O=C(Nc1ccc(N2CCCC2)c(Cl)c1)c1ccc([N+](=O)[O-])o1`?
PfHsp90 set2: 0.5

What do the screens show for `O=C(Nc1ccc(Cl)cc1)N(CCCN1CCOCC1)Cc1cccs1`?
PfHsp90 set2: 14.8; tim10-1 inh: 1.9; SKKanGAS inh: -2.3; TIM10 inh: 4.4; tim23-1 inh: 7.4; Calb FLC: -7.2

Results for Oc1oc(-c2ccccc2)nc1C=Nc1ccccc1 ?
PfHsp90 set2: 6.9; tim10-1 inh: 15.0; SKKanGAS inh: -0.7; TIM10 inh: 18.1; tim23-1 inh: 16.5; Calb FLC: -1.0

What do the screens show for `Cc1cc(C)n2nc(C(=O)OCC(=O)N(C)C3CCS(=O)(=O)C3)nc2n1` (stereo unspecified)?
PfHsp90 set2: 15.2; tim10-1 inh: 0.5; TIM10 inh: 14.4; tim23-1 inh: 12.9

How did COc1cccc(-c2nnc(-c3ccc4ccccc4c3)o2)c1 do in these assays?
PfHsp90 set2: 7.6

How did CC1(C)CC[C@]2(C(=O)O)CC[C@]3(C)C(=CC[C@@H]4[C@@]5(C)CC[C@H](O[C@@H]6O[C@H](C(=O)O)[C@@H](O)[C@H](O[C@@H]7OC[C@H](O)[C@H](O)[C@H]7O)[C@H]6O)C(C)(C)[C@@H]5CC[C@]43C)[C@@H]2C1 do in these assays?
PfHsp90 set2: 107.8*; tim10-1 inh: -252.9; TIM10 inh: -11.7; tim23-1 inh: -83.8

How did COc1ccc(CCN2CC(C(=O)NCCc3ccccn3)CCC2=O)cc1 (stereo unspecified) do in these assays?
PfHsp90 set2: 14.2; tim10-1 inh: -17.8; SKKanGAS inh: 49.8*; TIM10 inh: 2.1; tim23-1 inh: 0.9; Calb FLC: 3.9

Results for COc1cc(-c2nnc(NC(=O)c3ccc(S(=O)(=O)N4CCOCC4)cc3)o2)cc(OC)c1OC ?
tim10-1 inh: 22.8; SKKanGAS inh: 10.5; TIM10 inh: 9.2; tim23-1 inh: 7.0; Calb FLC: 90.4*

Results for Cc1ccc(S(=O)(=O)c2cc3c(=O)n4cccc(C)c4nc3n(Cc3ccncc3)c2=N)cc1 ?
PfHsp90 set2: 0.3; tim10-1 inh: 26.7; SKKanGAS inh: 4.9; TIM10 inh: 28.2; tim23-1 inh: 33.2; Calb FLC: 5.3

What do the screens show for `Nc1nc(-c2ccccn2)nc(N)c1Cc1ccccc1F`?
PfHsp90 set2: -5.0; tim10-1 inh: -41.2; SKKanGAS inh: 79.5*; TIM10 inh: -41.1; tim23-1 inh: -16.4; Calb FLC: 20.9

Results for O=C(NC1=NCCS1)c1cc(-c2ccccc2)nn1-c1ccccc1 ?
tim10-1 inh: 18.4; SKKanGAS inh: 51.3*; TIM10 inh: 23.5; tim23-1 inh: -6.6; Calb FLC: -6.1

Results for CC1C(=O)Nc2ccc(S(=O)(=O)N3CCN(c4cccc(C(F)(F)F)c4)CC3)cc2NC1=O (stereo unspecified) ?
PfHsp90 set2: -12.1; tim10-1 inh: 3.0; SKKanGAS inh: 4.5; TIM10 inh: 18.7; tim23-1 inh: 5.3; Calb FLC: 3.6

Results for Cc1oc(=O)c(NC(=O)c2ccccc2)cc1C(N)=O ?
PfHsp90 set2: -30.8; tim10-1 inh: 5.0; TIM10 inh: 3.9; tim23-1 inh: 3.8; Calb FLC: -6.3

How did O=C1NN(c2ccc(Br)cc2)C(=O)/C1=C\c1ccc(O)cc1O do in these assays?
PfHsp90 set2: 23.6; tim10-1 inh: 6.2; SKKanGAS inh: 4.5; TIM10 inh: -15.0; tim23-1 inh: 26.5; Calb FLC: 98.0*

Results for O=C(NC(=S)N1CCN(C(c2ccccc2)c2ccccc2)CC1)c1ccc(S(=O)(=O)N2CCOCC2)cc1 ?
PfHsp90 set2: -17.0; tim10-1 inh: 16.9; SKKanGAS inh: 66.4*; TIM10 inh: 24.0; tim23-1 inh: -9.8; Calb FLC: 54.1

How did COC(=O)c1ccc(NS(=O)(=O)c2cc(-c3cc(C)no3)ccc2OC)cc1 do in these assays?
PfHsp90 set2: -36.5; tim10-1 inh: 17.8; SKKanGAS inh: -5.6; TIM10 inh: 15.9; tim23-1 inh: 16.6; Calb FLC: 87.6*

What do the screens show for `O=C(Nc1ccccc1N1CCOCC1)c1ccc(S(=O)(=O)NCc2ccco2)cc1`?
tim10-1 inh: 22.2; TIM10 inh: 10.9; tim23-1 inh: 13.1; Calb FLC: 108.2*

What do the screens show for `CN(C)c1ccc(/C=C/c2c([N+](=O)[O-])c(=O)n(C)c(=O)n2C)cc1`?
PfHsp90 set2: 3.4; tim10-1 inh: -8.1; SKKanGAS inh: 52.3*; TIM10 inh: -1.4; tim23-1 inh: -5.7; Calb FLC: -10.1
